# Test results taken from PubChem BioAssay (Tox21).
# Inconclusive results are not listed. Unmarked numbers belong to inactive results. The call rests on the fitted dose curve; in most records, active means well fitted activation curve with a large enough effect in the signal ratio in the repeat runs, with a control signal flat (not every such curve was filed as active); inconclusive means weak or mixed curves; inactive means flat fitted curve, though single readings scatter; the % refers to the signal ratio.
# Test: qHTS assay for small molecule activators of the heat shock response signaling pathway (AID 743210)
# Details: HeLa HSE-bla reporter, beta-lactamase ratio, 5 h; series mostly up to 62.6 µM; activation: at the top concentration
# Excerpt: U.S. Tox21 Program National Center for Advancing Translational Sciences [NCATS] NIH Chemical Genomics Center [NCGC] U.S. Environmental Protection Agency [EPA] National Institutes of Environmental Health Sciences [NIEHS] National Toxicology Program [NTP] U.S. Food and Drug Administration [FDA] Tox21 Assay Overview: Various chemicals, environmental and physiological stress conditions may lead to the activation of heat shock response/ unfolded protein response (HSR/UPR). There are three heat shock transcription factors (HSFs) (HSF-1, -2, and -4) mediating transcriptional regulation of the human HSR. To identify the compounds that activate HSR signaling, HSE-bla HeLa cell line (Invitrogen, Carlsbad, CA, USA) containing a beta-lactamase reporter gene under the control of the heat shock response elements was used to screen the Tox21 10K compound library.
# Tox21 Assay Protocol Summary: The CellSensor HSE-bla HeLa cells (Invitrogen, Carlsbad, CA, USA) were dispensed at 1500 cells/6uL/well into 1536-well black wall/clear bottom plates using a Multidrop combi (Thermo Fisher Scientific, Waltham, MA) dispenser. After the assay plates were incubated at 37 C and 5% CO2 overnight, 23 nL of compounds dissolved in DMSO, positive controls or DMSO only was transferred to the assay plate by a Pintool station (Kalypsys, San Diego, CA). The plates were incubated at 37 C for 5 h. After 1 uL of LiveBLAzerTM B/G FRET substrate was added using a Flying Reagent Dispenser (Beckman Coulter, Indianapolis, IN, USA), the plates were incubated at room temperature for 2.5 h, and fluorescence intensity was measured by an Envision plate reader (PerkinElmer, Shelton, CT).
# On the % scale 0 is the no-effect control and ±100 the full control effect.
row,SMILES,activation
1,COc1ccc2c(c1)c1c3n2CCN(C)C3=NCC1,0.625%
2,CC(=O)C1C(=O)C=C(C)OC1=O (stereo not given),0.956%
3,CCCCCCCCCOC(=O)CCCCC(=O)OCCCCCCC,-1.99%
4,CC/C=C\CCOC(=O)c1ccccc1O,-1.1%
5,CC(C)CO,0.149% [at 81.1 µM]
6,CC(=O)c1cc(C)oc1C,-0.0015% [at 81.1 µM]
7,CCc1occc(=O)c1O,2.31%
8,C=CCSSCCC,0.499%
9,C=C(C)[C@@H]1CC=C(C)CC1,-0.738%
10,OCC(O)CN1CCN(c2ccccc2)CC1 (stereo not given),-0.025%
11,CO[C@@]1(NC(=O)Cc2cccs2)C(=O)N2C(C(=O)O)=C(COC(N)=O)CS[C@@H]21,-1.38%
12,COc1cc(/C=C/C(N)=O)cc(OC)c1OC,0.0281%
13,CC(C)c1ccc(C=O)cc1,0.0999%
14,CC1(C)Cc2cccc(N)c2O1,0.887%
15,Cn1nnc2c(C(N)=O)ncn2c1=O,-1.65%
16,CO/N=C(/C(=O)N[C@@H]1C(=O)N2C(C(=O)[O-])=C(C[n+]3ccn4ncccc43)CS[C@H]12)c1nsc(N)n1,1.79%
17,CCCCOC(=O)[C@H](C)O,-1.21%
18,O=C1OCCO1,-0.323% [at 81.1 µM]
19,CC1(C)Oc2ccc(C#N)cc2[C@@H](N2CCCC2=O)[C@@H]1O,0.245%
20,CCn1cc(C(=O)O)c(=O)c2cnc(N3CCCC3)nc21,-0.943% [at 13.2 µM]

row,SMILES,activation
1,C[Si]1(C)O[Si](C)(C)O[Si](C)(C)O[Si](C)(C)O[Si](C)(C)O1,-0.398%
2,CN(C)CCOC(=O)C(c1ccccc1)C1(O)CCCC1 (stereo not given),2.06%
3,CC(Oc1cc(Cl)ccc1Cl)C(=O)O (stereo not given),-1.82%
4,COC(=O)c1cccc(Cl)c1,-0.0992%
5,CC(C)(CO)C(O)C(=O)NCCCO (stereo not given),1.51%
6,CC(=O)O[C@@H]1CC2CCC1(C)C2(C)C (stereo not given in full),-1.77%
7,CCOc1ccccc1OCC1CNCCO1 (stereo not given),-0.123%
8,CCO[Si](CC)(OCC)OCC,-0.21%
9,C=Cc1ccc(C(C)(C)C)cc1,-1.63%
10,O=C(O)CNC(=O)CNC(=O)CNC(=O)CSC(=O)c1ccccc1,-0.892%
11,Cc1ccc2c(c1)C(=O)c1ccccc1C2=O,-1.49%
12,NCC1(Cc2noc(=O)[nH]2)CCCCC1,0.0507%
13,C=CC(=O)OCC1CCCO1 (stereo not given),1.83%
14,CCC(C)OC(C)CC (stereo not given),-0.471% [at 81.1 µM]
15,CCCCCc1cccc(=O)o1,0.0065%
16,CC1(C)[C@H]2CC[C@](C)(C2)[C@H]1O,0.837% [at 81.1 µM]
17,CC(CO)(CO)CO,1.01% [at 81.1 µM]
18,CCOC(=O)CC1(C)OCC(C)O1 (stereo not given),1.86%
19,CC(C)C1OCCN1CCOC(=O)NCCCCCCNC(=O)OCCN1CCOC1C(C)C (stereo not given),-0.978%
20,CC1=NN(c2ccc(S(=O)(=O)O)cc2)C(=O)C1,-0.388%
